Assay outcomes as filed in PubChem.
AddAB inh: growth inhibition of E. coli expressing H. pylori AddAB, primary screen, AddAB inhibitor project, absorbance; inhibition, % at 11.9 µM; 330,000 tested, 0.29% active; in the data active = inhibition above about 12%
Tat export inh: E. coli Tat export inhibitors, primary screen, MC4100, TorA-mCherry reporter, fluorescence, single point; AID 488895, 2010; inhibition, % at 10 µM; 340,000 tested, 0.036% active;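 active = mean replicate inhibition at least 50% and at least half of replicates individually reaching 50%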;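 note: exported cargo escapes ClpAP degradation while cytoplasmic cargo is degraded and loses fluorescence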
E coli growth-1: E. coli growth inhibition, primary screen, OD600. Escherichia coli growth, 23 h; active compounds read low. OD600 absorbance (test concentration not listed). 330,000 tested, 0.21% active. AID 1053175, 2014;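 active = OD600 absorbance below the run mean of sample wells minus 3.6 SD, in any replicate, cut at about 0.56 in these data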
phage Ecoli inh: growth loss of phage-infected E. coli, primary screen, RecBCD inhibitor project, absorbance, with phage, HTS. inhibition, % at 11.9 µM. 360,000 tested, 0.26% active. AID 651602, 2012; in the data active = inhibition above about 11%
E coli growth-2: E. coli V3065 growth inhibition, primary screen, counter-screen for AddAB inhibitor project, absorbance, OD600 | 18 h | inhibition, % at 11.9 µM | 330,000 tested, 0.27% active;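 active = inhibition above the campaign's mean inhibition across all tested compounds plus 3 SD, cut at about 9.9% in these data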;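 note: uninfected addAB+ strain grown without phage in ampicillin broth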
Numbers stand for hits. A selection: hits, their analogues and other compounds. The true share with any hit is near 0.5%.

How did CC(=O)Nc1cccc(C(=O)/C=C/c2ccc[nH]2)c1 do in these assays?
AddAB inh: inactive; Tat export inh: inactive; E coli growth-1: inactive; phage Ecoli inh: inactive; E coli growth-2: 11

What do the screens show for `O=C(NCc1nc2ccccc2[nH]1)c1cccc(S(=O)(=O)N2CCCC2)c1`?
AddAB inh: inactive; Tat export inh: inactive; E coli growth-1: inactive; phage Ecoli inh: inactive; E coli growth-2: 10

Results for CCC(=O)N1CCN(c2ccc(Cl)cc2NC(=O)c2ccc([N+](=O)[O-])o2)CC1 ?
AddAB inh: inactive; Tat export inh: inactive; E coli growth-1: inactive; phage Ecoli inh: inactive; E coli growth-2: inactive

Results for O=C(CNC(=O)c1ccc(S(=O)(=O)N2CCCC2)cc1)NN=Cc1ccc(Cl)cc1Cl ?
E coli growth-1: inactive

How did CC(=O)NC(c1ccccc1)c1cc([N+](=O)[O-])c2cccnc2c1O (stereo not drawn) do in these assays?
AddAB inh: inactive; Tat export inh: inactive; E coli growth-1: inactive; phage Ecoli inh: inactive; E coli growth-2: inactive

What do the screens show for `CCOc1cc(C=NNc2nc3ccccc3[nH]2)cc(Br)c1OCC(=O)N(C)C`?
E coli growth-1: inactive

Results for COc1ccc(NC(=S)NC(=NCS(=O)(=O)c2ccccc2)c2ccccc2)cc1 ?
E coli growth-1: inactive

What do the screens show for `O=C(CCCN1C(=O)S/C(=C\c2ccccc2)C1=O)NNC(=O)c1ccccc1O`?
AddAB inh: inactive; Tat export inh: inactive; phage Ecoli inh: inactive; E coli growth-2: inactive

Results for NCCC(=O)NCCc1cnc[nH]1 ?
AddAB inh: inactive; Tat export inh: inactive; E coli growth-1: inactive; phage Ecoli inh: inactive; E coli growth-2: inactive

Results for Cc1cc(C)c2c(NC(N)=S)n[nH]c2n1 ?
AddAB inh: inactive; Tat export inh: inactive; E coli growth-1: inactive; phage Ecoli inh: inactive; E coli growth-2: inactive

What do the screens show for `Cc1nc(NN=Cc2ccccn2)sc1C`?
E coli growth-1: inactive

Results for Cc1nnc(SCC2=C(C(=O)O)N3C(=O)C(NC(=O)COc4ccccc4)C3SC2)s1 (stereo not drawn) ?
Tat export inh: inactive; E coli growth-1: 0.5; phage Ecoli inh: inactive

What do the screens show for `CC(C)(C)OC(=O)NC(COCc1ccccc1)C(=O)NC(CO)C(O)C1CC1C(=O)NC1CC1` (stereo not drawn)?
E coli growth-1: inactive

What do the screens show for `Nc1nc(Nc2ccc(Cl)cc2)nc2ccccc12`?
AddAB inh: inactive; Tat export inh: inactive; E coli growth-1: 0.35; phage Ecoli inh: inactive; E coli growth-2: inactive

Results for CC(=O)OCC1=C(C(=O)O)N2C(=O)[C@@H](NC(=O)Cc3cccs3)[C@H]2SC1 ?
AddAB inh: inactive; Tat export inh: inactive; E coli growth-1: 0.046; phage Ecoli inh: inactive; E coli growth-2: inactive

What do the screens show for `O=C(Nc1nnc(C2=COCCO2)o1)c1cccc(Br)c1`?
AddAB inh: inactive; Tat export inh: inactive; E coli growth-1: 0.48; phage Ecoli inh: inactive; E coli growth-2: inactive

How did COc1cc(C=NNC2=NS(=O)(=O)c3ccccc32)cc(OC)c1OC do in these assays?
E coli growth-1: inactive

How did Nc1c(Cl)ncnc1NN=Cc1ccccn1 do in these assays?
E coli growth-1: 0.44

Results for CCc1ccc2c(COC(=O)C3CC(=O)N(CCc4ccccc4)C3)cc(=O)oc2c1 (stereo not drawn) ?
Tat export inh: 63; E coli growth-1: inactive; phage Ecoli inh: inactive

Results for Cc1nnc(SCC2=C(C(=O)O)N3C(=O)C(NC(=O)COc4ccc(F)cc4)C3SC2)s1 (stereo not drawn) ?
AddAB inh: inactive; Tat export inh: inactive; E coli growth-1: 0.55; phage Ecoli inh: inactive; E coli growth-2: inactive

What do the screens show for `COC(=O)C1C(O)C(C)C(O)C(C)(O)/C=C\C=C(/C)C(=O)Nc2c(C)c(OC(C)=O)c3c(c2O)C(=O)C(C)=C2OCOC(=C23)/C(C)=C/C(C)(O)C(O)C(C)C1O` (stereo not drawn)?
AddAB inh: inactive; Tat export inh: 65; phage Ecoli inh: inactive; E coli growth-2: inactive

What do the screens show for `O=C(/C=C/c1ccccc1Cl)c1ccc(O)cc1`?
AddAB inh: inactive; Tat export inh: inactive; E coli growth-1: inactive; phage Ecoli inh: inactive; E coli growth-2: inactive

Results for O=c1cnnc(NN=Cc2ccccn2)[nH]1 ?
E coli growth-1: 0.43

Results for Cc1ccnc(NC(=O)c2ccc([N+](=O)[O-])s2)c1 ?
AddAB inh: 14; Tat export inh: inactive; E coli growth-1: inactive; phage Ecoli inh: inactive; E coli growth-2: inactive

What do the screens show for `Oc1ccc2ccccc2c1C=Nc1nc2c(s1)CCCC2`?
E coli growth-1: inactive

Results for Nc1ncncc1-c1ccc([N+](=O)[O-])cc1 ?
AddAB inh: inactive; Tat export inh: inactive; E coli growth-1: 0.36; phage Ecoli inh: inactive; E coli growth-2: inactive

What do the screens show for `Cc1nnc(SCC2=C(C(=O)O)N3C(=O)C(NC(=O)Cn4nc(C(F)F)cc4C)C3SC2)s1` (stereo not drawn)?
AddAB inh: inactive; Tat export inh: inactive; E coli growth-1: 0.49; phage Ecoli inh: inactive; E coli growth-2: inactive

Results for Cc1c2ccncc2cc2c1[nH]c1ccccc12 ?
Tat export inh: inactive; E coli growth-1: 0.41; phage Ecoli inh: inactive

Results for Cc1ccc(Nc2nc(N)c3ccccc3n2)cc1Cl ?
AddAB inh: inactive; Tat export inh: inactive; E coli growth-1: 0.44; phage Ecoli inh: inactive; E coli growth-2: inactive

What do the screens show for `CC(=NNC(=O)c1cc(-c2cccnc2)nc2ccccc12)c1ccccc1O`?
E coli growth-1: inactive

How did Cc1cc(N=Nc2ccccc2C(=O)O)c(C)c(C)c1O do in these assays?
AddAB inh: inactive; Tat export inh: inactive; E coli growth-1: inactive; phage Ecoli inh: inactive; E coli growth-2: 10.0

What do the screens show for `FC(F)(F)c1nnc(Nc2ccc(Cl)cc2)s1`?
AddAB inh: inactive; Tat export inh: inactive; E coli growth-1: inactive; phage Ecoli inh: inactive; E coli growth-2: inactive

How did Nc1nc(Nc2ccccc2)nc2ccccc12 do in these assays?
AddAB inh: inactive; Tat export inh: inactive; E coli growth-1: 0.53; phage Ecoli inh: inactive; E coli growth-2: inactive

Results for CC(=O)OCC(=O)[C@@]1(O)CCC2C3CCC4=CC(=O)CC[C@]4(C)C3C(O)C[C@@]21C (stereo partly drawn) ?
E coli growth-1: inactive

What do the screens show for `CN(C)CC(=O)c1c(N)n(Cc2ccccc2)c(=O)n(C)c1=O`?
AddAB inh: inactive; Tat export inh: inactive; E coli growth-1: 0.54; phage Ecoli inh: inactive; E coli growth-2: inactive

What do the screens show for `COc1ccc2c3c(cccc13)C(=O)N(O)C2=O`?
AddAB inh: inactive; Tat export inh: inactive; E coli growth-1: 0.38; phage Ecoli inh: inactive; E coli growth-2: inactive

What do the screens show for `CCCC(=O)NC(Nc1ccc(S(=O)(=O)Nc2cc(C)on2)cc1)(C(=O)OCC)C(F)(F)F` (stereo not drawn)?
AddAB inh: inactive; Tat export inh: inactive; E coli growth-1: inactive; phage Ecoli inh: inactive; E coli growth-2: inactive

What do the screens show for `C(=NNc1nncc2ccccc12)c1ccccn1`?
E coli growth-1: 0.49

How did O=C(NCCSc1c[nH]c2ccccc12)c1c(F)cccc1F do in these assays?
AddAB inh: inactive; Tat export inh: inactive; E coli growth-1: inactive; phage Ecoli inh: inactive; E coli growth-2: inactive

Results for CCc1ccccc1C1=CC(=O)CC(c2ccc(OC)cc2)C1 (stereo not drawn) ?
E coli growth-1: inactive

Results for Cc1ccc(SCc2c(C(=O)NN=Cc3cccnc3)nnn2-c2nonc2N)cc1 ?
E coli growth-1: inactive

How did Cc1ccc(Cl)cc1NC(=O)CC(O)(C(F)(F)F)C(F)(F)F do in these assays?
AddAB inh: inactive; Tat export inh: inactive; E coli growth-1: inactive; phage Ecoli inh: inactive; E coli growth-2: 11
